Test [1] is described as follows: E. coli DRC41 culture turbidity changes, primary screen, E. coli filamentation inducer project, strain DRC41, OD650, 48 h (AID 1152).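 Note: E. coli MC1000 strain DRC41 lacking acrAB efflux pump and sulA.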 The following applies: E. coli DRC41 (acrAB sulA), higher = more signal, called active from +8 up or from −8 down.
Test [2] can be described thus: small-molecule binders of probe aLefty1, primary screen, biochemical, small-molecule microarray, 635/667 nm fluorescence (AID 1153).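 Note: score merges spot fluorescence with signal-to-noise ratio from the scanned slide images.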 The following applies: higher = more signal.
Test [3] in a line: PSAC antagonists in infected red cells, primary screen, cell-based, P. falciparum Indochina, OD700, 1 h (AID 1154). To be noted: P. falciparum Indochina infected RBC osmotic lysis, higher = more signal, called active from +8 up or from −8 down.
Test [4] is described as follows: PSAC antagonists in infected red cells, primary screen, cell-based, P. falciparum Indochina, OD700, 2 h (AID 1155).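 Note: lysis reports solute entry through the parasite surface anion channel PSAC; channel blockers reduce lysis of infected cells.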 The following applies: P. falciparum Indochina infected erythrocytes, osmotic lysis OD700; higher = more signal, called active from +8 up or from −8 down.
The nature of test [5]: osmotic lysis modulators in infected erythrocytes, primary screen, PSAC antagonist project, cell-based, P. falciparum Indochina, OD700, 3 h (AID 1156). To be noted: higher = more signal, called active from +8 up or from −8 down.
The nature of test [6]: PSAC antagonists in infected red cells, primary screen, cell-based, P. falciparum Indochina, OD700, 18 h (AID 1157). To be noted: P. falciparum Indochina infected erythrocytes, osmotic lysis OD700, 18 h; higher = more signal, called active from +8 up or from −8 down.
A short description of test [7]: modulators of S6 phosphorylation in cells, primary screen, cell-based, A549, cytoblot, luminescence, serum-stimulated (AID 1158).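 Note: serum-stimulated A549 lung adenocarcinoma cells; signal is phosphorylated S6 detected by cytoblot immunostaining with HRP secondary.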 To be noted: A549 phospho-S6 cytoblot, 5 h, higher = more signal.
Test [8] addresses NADPH oxidase 2 (Homo sapiens) (UniProt P04839). As to the kind of experiment: NOX2-dependent H2O2 signal modulators, primary screen, NOX inhibitor project, cell-based, HEK293-NOX2, PMA-stimulated, Amplex Red fluorescence (AID 1159). Note: test concentration not given here. The following applies: 45 min, higher = more signal, called active from +8 up or from −8 down.
Test [9] has as its target NADPH oxidase 4 (Homo sapiens) (UniProt Q9NPH5). The experiment in a line: NOX4-dependent H2O2 signal modulators, primary screen, NOX inhibitor project, cell-based, HEK293-NOX4, tetracycline-induced, Amplex Red fluorescence (AID 1160). The following applies: 45 min, higher = more signal, called active from +8 up or from −8 down.
Test [10] deals with NADPH oxidase 5 (Homo sapiens) (UniProt Q96PH1). The experiment in a line: NOX5-dependent H2O2 signal modulators, primary screen, NOX inhibitor project, cell-based, HEK293-NOX5, Amplex Red fluorescence (AID 1161). To be noted: HEK293-NOX5, ionomycin, 45 min, higher = more signal.

Molecules are shown by their SMILES. Activity calls are given as the source filed them.

Sequence of NADPH oxidase 2 (Homo sapiens) (P04839 whole entry, looked up): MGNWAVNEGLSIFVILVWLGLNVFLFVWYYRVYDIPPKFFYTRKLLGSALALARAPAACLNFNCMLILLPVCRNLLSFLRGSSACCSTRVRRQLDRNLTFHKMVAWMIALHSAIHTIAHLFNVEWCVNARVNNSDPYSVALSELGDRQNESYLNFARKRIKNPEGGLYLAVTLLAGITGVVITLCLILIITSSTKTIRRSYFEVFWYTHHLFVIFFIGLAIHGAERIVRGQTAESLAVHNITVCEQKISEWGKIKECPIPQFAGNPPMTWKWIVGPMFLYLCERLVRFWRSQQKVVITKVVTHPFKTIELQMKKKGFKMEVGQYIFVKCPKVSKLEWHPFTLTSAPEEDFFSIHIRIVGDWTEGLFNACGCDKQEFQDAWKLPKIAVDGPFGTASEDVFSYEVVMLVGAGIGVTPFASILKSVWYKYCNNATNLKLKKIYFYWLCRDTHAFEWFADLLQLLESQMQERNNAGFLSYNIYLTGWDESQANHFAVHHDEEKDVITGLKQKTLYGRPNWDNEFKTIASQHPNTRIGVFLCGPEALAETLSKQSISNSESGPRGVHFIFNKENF
Sequence of NADPH oxidase 4 (Homo sapiens) (Q9NPH5 whole entry, looked up): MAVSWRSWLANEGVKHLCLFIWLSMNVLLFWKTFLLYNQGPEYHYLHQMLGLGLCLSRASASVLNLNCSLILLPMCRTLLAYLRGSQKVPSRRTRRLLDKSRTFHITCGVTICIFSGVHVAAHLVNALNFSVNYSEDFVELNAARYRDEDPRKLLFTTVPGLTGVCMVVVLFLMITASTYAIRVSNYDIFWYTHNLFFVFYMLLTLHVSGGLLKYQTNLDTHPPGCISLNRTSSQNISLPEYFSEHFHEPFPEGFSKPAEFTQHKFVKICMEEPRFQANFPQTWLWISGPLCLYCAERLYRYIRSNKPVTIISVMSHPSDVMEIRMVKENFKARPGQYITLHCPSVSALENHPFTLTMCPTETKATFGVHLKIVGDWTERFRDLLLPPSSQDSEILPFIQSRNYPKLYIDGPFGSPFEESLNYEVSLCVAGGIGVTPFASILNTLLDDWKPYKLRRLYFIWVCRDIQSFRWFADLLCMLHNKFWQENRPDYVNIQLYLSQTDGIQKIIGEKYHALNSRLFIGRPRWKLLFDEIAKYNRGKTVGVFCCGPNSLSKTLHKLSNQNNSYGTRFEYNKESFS
Sequence of NADPH oxidase 5 (Homo sapiens) (Q96PH1 whole entry, looked up): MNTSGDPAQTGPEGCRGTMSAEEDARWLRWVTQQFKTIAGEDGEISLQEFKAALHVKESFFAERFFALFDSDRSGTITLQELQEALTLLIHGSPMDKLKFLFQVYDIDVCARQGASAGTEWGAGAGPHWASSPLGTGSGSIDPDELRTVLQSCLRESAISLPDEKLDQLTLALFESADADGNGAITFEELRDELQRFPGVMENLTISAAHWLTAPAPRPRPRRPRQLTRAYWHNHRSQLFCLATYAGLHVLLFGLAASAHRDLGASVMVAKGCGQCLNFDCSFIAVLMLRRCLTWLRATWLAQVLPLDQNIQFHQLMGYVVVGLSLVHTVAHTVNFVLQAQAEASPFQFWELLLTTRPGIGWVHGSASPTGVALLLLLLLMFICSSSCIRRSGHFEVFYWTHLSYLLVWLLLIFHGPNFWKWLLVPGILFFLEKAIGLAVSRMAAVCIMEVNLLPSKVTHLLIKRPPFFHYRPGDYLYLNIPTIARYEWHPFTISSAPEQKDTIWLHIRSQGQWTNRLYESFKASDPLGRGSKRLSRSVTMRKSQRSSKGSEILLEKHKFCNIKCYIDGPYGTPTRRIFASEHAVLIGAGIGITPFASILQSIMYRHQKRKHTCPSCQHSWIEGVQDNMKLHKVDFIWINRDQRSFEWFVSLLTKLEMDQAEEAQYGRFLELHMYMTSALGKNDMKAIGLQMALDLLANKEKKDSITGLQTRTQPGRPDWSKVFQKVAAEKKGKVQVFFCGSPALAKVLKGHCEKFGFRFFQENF

On to `CC(C)c1ccc(NN2C(C(O)c3ccc(B(O)O)cc3)C=CC3C(=O)N(c4ccccc4)C(=O)C32)cc1` (stereo not given), for which the z-score was -1.04 (inactive) in test [1]; 1.93 (inactive) in [3]; 0.698 (inactive) in test [4]; 0.421 (inactive) in test [5]; 1.27 (inactive) in test [6]; -0.999 in test [7]. Further, the z-score in test [8] is -1.02 (inactive); in test [9] it was -2.31 (inactive); in test [10], -4.18. The same compound displayed a composite z-score in test [2] of 0.0595.

As to `COCCOC(=O)N1C(=O)[C@@]2(c3cc(C#CCC(C(=O)OC)C(=O)OC)ccc31)[C@H](C(=O)Nc1nc3ccccc3s1)[C@H]1C(=O)O[C@H](c3ccccc3)[C@H](c3ccccc3)N1[C@@H]2c1ccccc1OCCO`, the z-score is 0.275 (inactive) in test [1]; 11.2 (active) in test [3]; 2.85 (inactive) in [4]; 0.599 (inactive) in test [5]; 2.31 (inactive) in test [6]; 0.0413 in test [7]. The z-score in [8] was 0.652 (inactive); in test [9], 0.671 (inactive); in [10], 0.234. Moreover, the composite z-score in [2] is 0.212.

As to `CC1(C)[C@@H]2CC(C(O)C3C=CC4C(=O)N(Cc5ccccc5)C(=O)C4N3n3cnnc3)=C[C@H]1C2` (stereo not given in full), the z-score in test [1] is -0.316 (inactive); in test [3], 1.31 (inactive); in test [4], 1.24 (inactive); in [5], 0.313 (inactive); in test [6], 0.927 (inactive); in test [7], -0.688. For the same compound, the figures for the z-score in [8], in [9] and in test [10] were -0.14 (inactive), 0.741 (inactive) and 0.273, respectively. This compound also came in with a composite z-score in test [2] of 0.0451.

As to `C=CCOC(=O)[C@H]1[C@@H]2C(=O)O[C@@H](c3ccccc3)[C@@H](c3ccccc3)N2[C@@H](c2ccc(OCCOC(=O)[C@@H]3C[C@@H]4C(=O)N[C@@H](CCCCNC(C)=O)C(=O)N4[C@@H]3c3ccc(O)cc3)cc2)[C@]12C(=O)Nc1ccccc12`, the z-score is -0.226 (inactive) in test [1]; 3.21 (inactive) in [3]; 1.61 (inactive) in test [4]; 4.15 (inactive) in [5]; 0.841 (inactive) in test [6]; -0.0842 in [7]. Moreover, the z-score is 1.56 (inactive) in test [8], 0.962 (inactive) in test [9] and 0.576 in test [10]. The composite z-score in test [2] turned out to be 0.379.

Take `[N-]=[N+]=Nc1ccccc1[C@@H]1OC(c2ccc(OCCCO)cc2)=N[C@]1(Cc1ccccc1)C(=O)N1CCOCC1`: the z-score was 0.123 (inactive) in test [1]; 31.8 (active) in test [3]; 32.1 (active) in [4]; 2.51 (inactive) in test [5]; 3.91 (inactive) in test [6]; -0.37 in [7]. The z-score in test [8] is -0.507 (inactive); in test [9], -0.36 (inactive); in [10], -1.77. In [2], this compound registered a composite z-score of 0.391.

Turning to `COc1cc2c(cc1O)C(c1cccs1)N(C)CC2` (stereo not given), the z-score in [1] was 0.158 (inactive); in [3] it was 4.23 (inactive); in test [4] it was 1.17 (inactive); in test [5] it was -0.0863 (inactive); in test [6], 0.352 (inactive); in test [7], -0.331. The values for the z-score in [8], in test [9] and in test [10] were -4.66 (inactive), -2.71 (inactive) and -2.33, respectively. The compound further returned a composite z-score in test [2] of -0.103.

On to `CC(C)C(=C=CC[C@@H](O)c1ccc(OCCO)cc1)C[C@@H](O)c1ccccn1`, for which the z-score was -0.197 (inactive) in test [1]; 6.54 (inactive) in test [3]; 0.977 (inactive) in [4]; 0.166 (inactive) in test [5]; 0.479 (inactive) in test [6]; -0.652 in test [7]. Moreover, the z-score is 0.0116 (inactive) in [8], 0.26 (inactive) in test [9] and -0.124 in test [10]. For the same compound, the composite z-score in test [2] was -0.101.

As to `C=CC1(C(=O)OC)CC=C(C(=O)OC)CC1` (stereo not given), the z-score was 0.2 (inactive) in test [1]; 0.655 (inactive) in test [3]; -0.87 (inactive) in [4]; -1.3 (inactive) in [5]; -1.96 (inactive) in [6]; 0.674 in [7]. In addition, the figures for the z-score in [8], in test [9] and in [10] were 0.379 (inactive), -0.389 (inactive) and -0.0703, respectively. The composite z-score in test [2] is 0.0262.

In the case of `C=C(CCCC)/C(=C/C[C@H](OC(=O)c1ccncc1)c1ccccc1OCCO)c1cnc2ccccc2c1`, the z-score in [1] was -0.244 (inactive); in test [3] it was 23.7 (active); in test [4] it was 4.64 (inactive); in test [5], 1.08 (inactive); in [6] it was 1.02 (inactive); in test [7], 0.0376. The results for the z-score in test [8], in test [9] and in test [10] were -1.22 (inactive), -0.281 (inactive) and -1.45, respectively. This compound had a composite z-score in [2] of 0.11.

On to `O=C1[C@@]23C=C(Br)[C@H](C[C@@H]2CCOC3)[C@@]12CO2`, for which the z-score in [1] was -0.0625 (inactive); in [3], -0.306 (inactive); in test [4] it was -0.261 (inactive); in test [5], -0.0502 (inactive); in test [6] it was 0.0369 (inactive); in [7] it was -0.31. For the same compound, the z-score in test [8] was -0.172 (inactive); in [9] it was 0.723 (inactive); in test [10] it was -0.34. Besides, the composite z-score in test [2] is -0.216.

As for `Cc1ccc(S[C@]2(C(=O)NCCCN(C)C)CC(=O)N(Cc3ccccc3C(F)(F)F)[C@@H]2c2ccc(CO)cc2)cc1`, the z-score in test [1] is 0.674 (inactive); in test [3] it was 0.926 (inactive); in test [4] it was 0.479 (inactive); in [5], 0.298 (inactive); in test [6], -0.0133 (inactive); in test [7] it was 0.104. In addition, the values for the z-score in test [8], in [9] and in test [10] were -6.22 (inactive), 0.165 (inactive) and 0.526, respectively. Further, the composite z-score in [2] came out at 0.337.

For `C=C(COC)C(=O)CC[C@@H](OC(C)=O)c1ccc(CO)o1`, the z-score was 0.0488 (inactive) in [1]; 0.116 (inactive) in test [3]; -0.47 (inactive) in [4]; 0.195 (inactive) in test [5]; -0.38 (inactive) in test [6]; -0.142 in test [7]. Moreover, the z-score was 0.663 (inactive) in [8], 0.0844 (inactive) in test [9] and 0.46 in [10]. Besides, the composite z-score in test [2] was determined as 0.0371.

On to `CCCCC(CC)C(O)C1C=CC2C(=O)N(Cc3ccccc3)C(=O)C2N1n1cnnc1` (stereo not given), for which the z-score in test [1] was -1.5 (inactive); in test [3], 0.218 (inactive); in test [4] it was 0.0653 (inactive); in [5], 0.604 (inactive); in test [6], 0.411 (inactive); in test [7], -0.908. Further, the results for the z-score in test [8], in test [9] and in test [10] were -0.132 (inactive), -0.476 (inactive) and -0.99, respectively. The same compound had a composite z-score in test [2] of 0.0903.

Consider `COCCOC(=O)N1C(=O)[C@@]2(c3cc(C#CC4(O)CCCCCC4)ccc31)[C@H](c1ccccc1OCCO)N1[C@H](c3ccccc3)[C@H](c3ccccc3)OC(=O)[C@H]1[C@@H]2C(=O)N1CCN(c2ncccn2)CC1`, for which the z-score is 0.888 (inactive) in [1]; 1.67 (inactive) in test [3]; 1.31 (inactive) in [4]; 0.824 (inactive) in test [5]; 0.712 (inactive) in [6]; -0.0324 in test [7]. For the same compound, the z-score in test [8] was 0.342 (inactive); in test [9], 0.386 (inactive); in test [10] it was 1.03. Moreover, the composite z-score in [2] was -0.0437.

Regarding `CNS(=O)(=O)c1ccc(C)cc1`, the z-score is 2.78 (inactive) in test [1]; -0.699 (inactive) in test [3]; -1.07 (inactive) in test [4]; -0.886 (inactive) in test [5]; -2.23 (inactive) in test [6]; 0.929 in [7]. The z-score in [8] is 2.36 (inactive); in test [9], 0.878 (inactive); in test [10], 0.669. The compound also showed a composite z-score in [2] of -0.371.

Regarding `[N-]=[N+]=Nc1ccccc1[C@H]1OC(c2ccc(OCCCO)cc2)=N[C@@]1(CCS(=O)(=O)c1ccccc1)C(N)=O`, the z-score was 0.613 (inactive) in [1]; 32 (active) in [3]; 28.1 (active) in test [4]; 1.48 (inactive) in test [5]; 2.16 (inactive) in test [6]; -0.0187 in [7]. Also, the z-score is 0.178 (inactive) in [8], 0.067 (inactive) in test [9] and -0.909 in test [10]. Further, the composite z-score in test [2] worked out at 0.138.

For the compound `CC(C)N1C(=O)C[C@@](C(=O)NCC(F)(F)F)(c2ccc([N+](=O)[O-])cc2)[C@H]1c1ccc(CO)cc1`, the z-score in test [1] is 1.09 (inactive); in test [3] it was 0.642 (inactive); in test [4], -0.558 (inactive); in test [5], 0.533 (inactive); in [6], -1.68 (inactive); in test [7] it was 2.47. Also, the z-score in [8] was 0.271 (inactive); in [9], 0.465 (inactive); in test [10], -0.127. For the same compound, in test [2], the composite z-score is -0.101.

For `C[N+](C)(C)CCCCNC(=O)[C@@H]1C[C@@H]2C(=O)N[C@@H](Cc3ccccc3)C(=O)N2[C@@H]1c1cccc(OCCO)c1`, the z-score was 1.04 (inactive) in test [1]; 3.16 (inactive) in [3]; 0.469 (inactive) in test [4]; -1.44 (inactive) in test [5]; 0.13 (inactive) in test [6]; 1.91 in test [7]. Besides, the z-score is -0.682 (inactive) in [8], -0.331 (inactive) in test [9] and 0.856 in test [10]. Further, the composite z-score in [2] is -0.0094.

For the origin of these results see PubChem BioAssay.
